Source: PubChem BioAssay (NCATS)
Records with an inconclusive call do not appear. Calls of active or inactive are those of the source.

Test: qHTS for identification of novel therapeutic agents for treatment of microphthalmiaassociated transcription factor (MiT) renal cell carcinoma (RCC) (AID 1963991)
Conditions: CellTiter-Glo, 48 h; for Potency: active = Z-AUC below -0.8 in all three lines; for z-score: stronger effect = lower value
Excerpt: PI: Marston Linehan Ph.D.
Urologic Oncology Branch, Center for Cancer Research (CCR)
National Cancer Institute (NCI), National Institute of Health (NIH), Bethesda, Maryland
MiT-Renal Cell Carcinoma (RCC) is characterized by genomic translocations involving microphthalmia-associated transcription factor (MiT) family members TFE3, TFEB, or MITF. MiT-RCC represents a specific subtype of sporadic RCC that is predominantly seen in young patients and can present with heterogeneous histological features making diagnosis challenging. Moreover, the disease biology of this aggressive cancer is poorly understood and there is no accepted standard of care therapy for patients with advanced disease. Tumor-derived cell lines have been established from human TFE3-RCC providing useful models for preclinical studies. TFE3-RCC tumor derived cell lines and their tissues of origin were characterized by IHC and gene expression analyses. An unbiased high-throughput drug screen was performed to identify novel therapeutic agents for treatment of MiT-RCC. Potential therapeutic candidates were validated in in vitro and in vivo preclinical studies. Mechanistic assays were conducted to confirm the on-target effects of drugs. The results of a high-throughput small molecule drug screen utilizing three TFE3-RCC tumor-derived cell lines identified five classes of agents with potential pharmacological efficacy, including inhibitors of phosphoinositide-3-kinase (PI3K) and mechanistic target of rapamycin (mTOR), and several additional agents, including the transcription inhibitor Mithramycin A. Upregulation of the cell surface marker GPNMB, a specific MiT transcriptional target, was confirmed in TFE3-RCC and evaluated as a therapeutic target using the GPNMB-targeted antibody-drug conjugate CDX-011. […] The results of the high-throughput drug screen and validation studies in TFE3-RCC tumor-derived cell lines have provided in vitro and in vivo preclinical data supporting the efficacy of the PI3K/mTOR inhibitor.
SEQUENCE No. (e.g., 1, 2, 3, etc.); […] (e.g., Cells, Incubation, Reagent, etc.); VALUE; DESCRIPTION.
1; Cells; 3 uL; white, solid-bottom Grenier assay plate.
2; Compounds; 23 nL; Kalypsis pin-tool (Wako USA).
3; Incubation; 48 hr; 37 C, 5% CO2, 95% humidity.
4; Reagent; 3 uL; CellTiter-Glo reagent (Promega).
5; Incubation; 15 min; room temperature.
6; Detection; Luminescence; ViewLux plate reader (PerkinElmer).
NOTES (numbers refer to Sequence numbers above)
1. Quantitative high-throughput screening (qHTS) of 1912 pharmacologically defined small molecule compounds was conducted on three TFE3-fusion cell lines bearing three different fusion partners (UOK109, UOK124, UOK145). Briefly, 500 cells in complete growth media were plated into white, solid-bottom, 1536-well tissue culture treated plates (Grenier Cat. 789173-F) using a Multidrop Combi cassette dispenser.
2. Twenty-three nanoliter of 1912 pharmacologically defined small molecule compounds of the NCATS Mechanism Interrogation PlatE (MIPE) version 4.0 were added to each assay plate using a Pintool Dispenser (Wako) equipped with 1536 pin head.
3. Plates were covered with stainless steel gasketed lids and incubated for 48 hours at standard cell culture conditions.
4. Viability was assessed by adding 3uL of CellTiter-Glo detection reagent (Promega).
5. Plates were covered with gasket lids and incubated for 15 minutes at room temperature.
6. Luminescence was measured on a ViewLux plate reader (PerkinElmer). Post-screen data processing used DMSO controls as 100% viability and empty wells as 0% viability and dose response curve fitting was done for all 11 concentrations for each compound.

[1] = TFE3-RCC UOK109 viability, measured here: UOK109 Z-AUC
[2] = TFE3-RCC viability, measured here: UOK124 Z-AUC
[3] = TFE3-RCC viability, measured here: UOK145 Z-AUC
Potency means the concentration at half of the fitted maximal effect.

SMILES | Potency (TFE3-RCC UOK109 viability) | z-score [1] | z-score [2] | z-score [3]
CC[C@@]1(O)C(=O)OCc2c1cc1n(c2=O)Cc2cc3cc(O)ccc3nc2-1 | 1.48 µM (active) | -0.967 | -1.78 | -2.02
O=C(Cc1ccc(-c2ccc(OCCN3CCOCC3)cc2)cn1)NCc1ccccc1 | 0.148 µM (active) | -1.65 | -2.5 | -1.24
CCn1nnc2c(N3CCOCC3)nc(-c3ccc(NC(=O)Nc4ccc(C(=O)N5CCN(C)CC5)cc4)cc3)nc21 | 0.526 µM (active) | -1.28 | -1.68 | -1.94
CC(C)(O)c1cc2nc(-c3cnc(N)nc3)nc(N3CCOCC3)c2s1 | 0.0332 µM (active) | -2.49 | -0.824 | -2.51
C[C@@H](Oc1cc(-n2cnc3ccc(CN4CCN(C)CC4)cc32)sc1C(N)=O)c1ccccc1C(F)(F)F | 6.62 µM (active) | -0.886 | -1.58 | -1.64
CC(C)c1cnn2c(NCc3ccccc3)cc(N[C@@H](CO)[C@H](O)CO)nc12 | 0.372 µM (active) | -1.04 | -0.933 | -1.84
COc1cc(=C2C=c3ccccc3=N2)[nH]c1=Cc1[nH]c(C)cc1C | 8.33 µM (active) | -1.08 | -0.978 | -0.974
C=CCn1c(=O)c2cnc(Nc3ccc(N4CCN(C)CC4)cc3)nc2n1-c1cccc(C(C)(C)O)n1 | 0.235 µM (active) | -1.89 | -1.72 | -2.1
COC(=O)C[C@](O)(CCCC(C)(C)O)C(=O)O[C@@H]1C(OC)=C[C@]23CCCN2CCc2cc4c(cc2[C@H]13)OCO4 |  | 0.959 | 0.544 | 0.67
COc1c(N2C[C@@H]3CCCN[C@H]3C2)c(F)cc2c(=O)c(C(=O)O)cn(C3CC3)c12 |  | 0.422 | 1.3 | 1.53
Cn1c2cc(S(C)=O)sc2c2cnn(Cc3cccc(N)c3)c(=O)c21 (stereo unspecified) |  | 0.336 | 0.595 | 0.401
